# IL1B secr inh – inhibitors of inflammasome signaling (IL-1 beta secretion) | THP-1 LPS/ATP IL-1B secretion, AlphaLISA, 16 h; hits give low values | activity change, % at 57.5 µM | 360,000 compounds, 4.7% hits; in the data active means activity change below about -50%; inconclusive means mostly about -30% to -49%
#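 THP-1 cells pretreated 1 hr with compounds (up to 57.5 uM final), then stimulated with LPS (250 ng/mL final) plus ATP (1.25 mM final); secreted IL-1B measured by AlphaLISA after 16 hr, decreased signal indicating inhibition.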
# HT1080-NT tox – kills 2HG-producing HT-1080-NT fibrosarcoma cells | HT-1080-NT fibrosarcoma viability, CellTiter-Glo ATP luminescence, 48 h | Potency, µM (series often up to 46.1 µM), without a hit: top-dose activity, negative = less viability, most hits filed as cytotoxic | 360,000 compounds, 1.6% hits | AID 686970;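 further: NT is the 2HG producing partner of a matched IDH1 knockdown line; potency means the concentration at half of the fitted maximal effect; 0% = DMSO-treated cells and -100% = media-only wells without cells; nearly all actives have a fitted effect of over 55% in size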
#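 Fibrosarcoma NT cells, 750 per well in 5% FBS RPMI, were exposed to compound for 48 hours. Viability: CellTiter-Glo luminescence.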
# HT1080 IDH1KD tx – HT-1080 IDH1 knockdown cell toxicity (counter line) | HT-1080 IDH1 knockdown viability, ATP luminescence, 48 h | Potency, µM (highest dose often 46.1 µM), for inactives: at the top dose activity, negative = toxicity, actives largely listed as cytotoxic | 360,000 compounds, 2% hits | AID 686971;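 further: potency means the concentration at half of the fitted maximal effect; 0% = DMSO wells and -100% = cell-free medium wells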
#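 HT-1080-IDH1KD cells (IDH1 knocked down), 750/well in RPMI with 5% FBS, treated with compound 48 h at 37 degrees C. Viability by CellTiter-Glo luminescence, normalised to DMSO and no-cell wells; concentration-response curves classed.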
# TDP1 cell noCPT – qHTS for Inhibitors of human tyrosyl-DNA phosphodiesterase 1 (TDP1): qHTS in cells in absence of CPT. DT40 Tdp1-/- hTDP1 cells, no CPT, ATP luminescence, 48 h. Potency, µM (series often up to 46.2 µM), inactives show top-dose activity change, negative = growth inhibition, actives largely listed as inhibitors. 420,000 compounds, 15% hits; further: potency means the concentration at half of the fitted maximal effect; nearly all actives have a fitted effect of over 55% in size
#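 Luminescent ATP content (CellTiter-Glo) served as the growth readout. Knockout chicken DT40 cells expressing human TDP1 were exposed to compounds without camptothecin for a minimum 48 hr at 37 °C.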
# TDP1 cell CPT – DT40-hTDP1 cell growth loss with CPT. chicken DT40 Tdp1-/-;hTDP1 cells + 20 nM CPT, ATP luminescence, 48 h. Potency, µM (series often up to 46.2 µM), for inactives: top-dose activity change, negative = growth inhibition, hits mostly inhibitors. 420,000 compounds, 12% hits; further: potency means the concentration at half of the fitted maximal effect; nearly all actives have a fitted effect of over 55% in size
#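 Cell growth measured by CellTiter-Glo luminescence after a minimum 48 h, 37 C compound exposure with 20 nM CPT in Tdp1-knockout DT40 cells stably expressing hTDP1, seeded 400/well; qHTS titration format.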
# An asterisk follows results filed as active; ? = inconclusive; nt = no result given; [ ] = dose if it differs, or a comment. Sampled rows, rich in hits. Any-hit rate of the full collection: about 19%. Unless noted, the call rests on the fitted dose curve; in most records, active means well fitted curve in the direction sought with a large enough effect; inconclusive means small, poorly fitted or top-dose-only effect, or another doubt; inactive means no such curve, though single readings can be large; an effect the other way counts as inactive or inconclusive. Unless noted, on the % scale 0 is the no-effect control and ±100 the full control effect.
SMILES,IL1B secr inh,HT1080-NT tox,HT1080 IDH1KD tx,TDP1 cell noCPT,TDP1 cell CPT
CN1CCN(C(=O)c2cc3c(c(-c4cccc(C#CC(C)(C)O)c4)n2)[C@@H](CCO)N(S(=O)C(C)(C)C)C3)CC1 (stereo partly specified),51,20%,14%,-16%,-4%
COc1ccc(C)cc1NC(=O)CSc1nc(=O)n(CCCN2CCOCC2)c2c1CCCC2,-17,-10%,0%,?,?
O=C(CSc1nnc(C2COc3ccccc3O2)o1)N1CCCCC1 (stereo unspecified),-4,-1%,0%,-9%,-8%
Cc1[nH]c(=O)[nH]c(=O)c1C=CC(=O)NC(CO)CS(=O)Cc1ccccc1 (stereo unspecified),-3,-1%,9%,-5%,3%
CCN(CC)CCNC(=O)C(=O)NCC(c1cccnc1)N1CCN(c2ccccc2)CC1 (stereo unspecified),nt,nt,nt,-26%,-13%
CCOC(=O)c1c(C)[nH]c(C(=O)Cn2c(=O)c3c(ncn3CC)n(Cc3ccccc3)c2=O)c1C,-10,-15%,-1%[9.24 µM],?,26µM*
CS(=O)(=O)Nc1cccc(C2=NN(C(=O)c3ccccc3)C(c3cccs3)C2)c1 (stereo unspecified),-29,1%,-11%,?,21µM*
COc1ccc(-c2cccc3c2OC(CNC(=O)c2ccc4c(c2)OCO4)C3)nn1 (stereo unspecified),nt,nt,nt,-16%,17%[9.04 µM]
Cc1ccc(CN2CCC[C@]3(N[C@H](c4ccccc4)[C@@H]4C(=O)N(Cc5ccccc5)C(=O)[C@@H]43)C2=O)cc1,-16,-4%,-17%,16µM*,26µM*
CC1CCCC(NC(=O)C2CCN(S(=O)(=O)N3CCCCCC3)CC2)C1C (stereo unspecified),-4,16%,6%,23µM*,?
Cc1cc(C)c2nc(N3CCCC(C(=O)NCc4cccc(Br)c4)C3)sc2c1 (stereo unspecified),nt,nt,nt,-25%,?
COc1ccc(NC(=O)c2sc(=O)n(Cc3cccc(C(F)(F)F)c3)c2C)cc1OC,-23,-2%,?,?,?
COc1ccc(/C=N/NC(=O)c2ccc(F)cc2)cc1CN1CCc2cc(OC)c(OC)cc2C1C (stereo unspecified),-59*,?,?,18µM*,?
O=C(NCCNC(=O)c1cccnc1)c1cccnc1,25,23%,24%,-5%,9%
COC(=O)c1ccccc1NC(=O)c1ncoc1-c1ccco1,nt,nt,nt,?,13µM*
CCOc1ccc(-n2nc3ccc(NC(=O)Cc4ccccc4)cc3n2)cc1,nt,nt,nt,3.7µM*,3.7µM*
N#Cc1cccc(NC(=O)N2CC3(CCN(C(=O)c4cnccn4)CC3)C2)c1,nt,nt,nt,-2%,9%
C[C@]12CC[C@H](O)CC1=CCC1C2CC[C@@]2(C)C1CC[C@@H]2NCc1ccccc1 (stereo partly specified),17,-2%,-10%,21µM*,21µM*
CC(=O)Nc1ccc(-c2csc(NC(=O)C3=COCCO3)n2)cc1,-11,-14%,-3%,?,?
Cc1ccc(C)c(CN2C(=O)c3ccccc3S(=O)c3ccc(C(=O)N4CCC(C)CC4)cc32)c1 (stereo unspecified),nt,nt,nt,23µM*,?
CC(C)C[C@H]1CNC(=O)C(=O)N1C[C@@H]1CCCN1C[C@H](Cc1ccccc1)N1C[C@H](CC(C)C)N(CCc2ccccc2)C(=O)C1=O,?,11%,24%,?,?
COc1cc(/C=C2\SC(N3CCC(C)CC3)=NC2=O)ccc1O,-56*,1%,-12%,?,-23%
CC(C)c1ccc(NC(=O)C2Cc3c(-c4cccc(F)c4)ccnc3O2)cc1 (stereo unspecified),-67*,?,?,9.2µM*,16µM*
COc1ccc(NC(=O)CCN2C(=O)C3CC=CCC3C2=O)cc1S(=O)(=O)N1CCCCC1 (stereo unspecified),0,11%,21%,-29%,-15%
COc1ccc(C(=O)N/N=C/c2ccccc2OC(=O)c2ccccc2)cc1,117,4.6µM*,4.1µM*,0.52µM*,0.58µM*
SMILES,IL1B secr inh,HT1080-NT tox,HT1080 IDH1KD tx,TDP1 cell noCPT,TDP1 cell CPT
Cc1cccc(NC(=O)CSc2nc3ccccc3nc2N2CCCCC2)c1,-4,-20%,-26%,?,29µM*
O=C(CN1CCN(CC(=O)Nc2ccccc2F)CC1)Nc1ccc(Cl)c(C(F)(F)F)c1,nt,nt,nt,6.5µM*,7.3µM*
CC(C)Sc1nc(NCc2ccco2)c2c3c(sc2n1)COC(C)(C)C3,-17,-17%,-16%,15µM*,26µM*
C(=NN=C(NN=Cc1cccs1)NN=Cc1cccs1)c1cccs1,-1,?,-26%,2.9µM*,5.2µM*
CCc1nc2ccc(C(=O)N(C)C(C)C)cn2c1N(CC)Cc1cccc(Br)c1,-8,-7%,-7%,15µM*,?
O=C(Nc1cccc(C(F)(F)F)c1)C1Cc2c(-c3ccccc3Oc3ccccc3)ccnc2O1 (stereo unspecified),-23,?,?,16µM*,23µM*
COc1ccc(/C=C(\C#N)C(=O)NCc2ccccc2)cc1O,-86*,-1%,-2%,-29%,-29%
Cc1ccccc1NC(=O)/C(C#N)=C\c1cc(C)n(-c2ccc(C(=O)O)cc2)c1C,-56*,0%,0%,-11%,-5%
COc1ccc(S(=O)(=O)N2CCN(C)CC2)cc1NC(=O)c1ccccc1C,-1,-1%,7%,-19%,-22%
COc1ccc(-c2nnc(SCCOc3cccc(C)c3)n2N)cc1,?,-1%,-2%,-20%,-6%
Cc1ccc(Cl)cc1NS(=O)(=O)c1ccccc1,18,-8%,-21%,?,-6%
COc1ccc(/C=C(\NC(=O)c2ccccc2Cl)C(=O)NCCCC(=O)O)cc1,-11,11%,2%,0%,24%
COc1ccc(NC2=C(NCCO)C(=O)c3ccccc3C2=O)cc1,11,13µM*,8.2µM*,15µM*,12µM*
CN1CCN(c2ccc(C(=O)NC3CCCCC3)cc2[N+](=O)[O-])CC1,18,1%,2%,-25%,-16%
Fc1ccc(OCc2nnc(SCCN3CCOCC3)o2)cc1,0,-12%,0%,-11%,-2%
COCc1ccc(C(=O)N2CCCC(CNC(=O)c3ccc(F)cc3)C2)o1 (stereo unspecified),-7,-9%,2%,-2%,13%
COc1cc(C(=O)Nc2ccc(NC(=O)c3ccc(Br)cc3)cc2)cc(OC)c1OC,nt,nt,nt,-4%,-2%
O=S(=O)(Nc1cccc2ncccc12)c1cccc(C(F)(F)F)c1,47,-2%,2%,9.2µM*,?
COc1ccc(NS(=O)(=O)c2ccc(OC)c(OC)c2)cc1OC,28,2%,1%,?,-11%
Cc1ccccc1CNC(=O)CCSCc1cnn(-c2ccccc2)c1-n1cccc1,nt,nt,nt,16µM*,?
COc1cc(NC(=O)c2ccc(OCc3c(C)noc3C)c(OC)c2)cc(OC)c1,-23,2%,0%,13µM*,?
c1cncc(OC2CCN(Cc3ccc4c(c3)CN(Cc3ccc5c(c3)OCCO5)CCO4)CC2)c1,nt,nt,nt,16µM*,?
